Source: PubChem
Compounds with a hit are over-represented: about 21% of the library has one in this group of screens.
TDP1 cell noCPT: qHTS for Inhibitors of human tyrosyl-DNA phosphodiesterase 1 (TDP1): qHTS in cells in absence of CPT | DT40 Tdp1-/- hTDP1 cells, no CPT, ATP luminescence, 48 h | Potency, µM (highest dose often 46.2 µM), hits mostly inhibitors | hit rate 15% among 420,000 | AID 686978, 2013; also: nearly all actives have a fitted effect of over 55% in size
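Chicken DT40 Tdp1-/- cells complemented with human TDP1, screened without camptothecin (DMSO vehicle only), 400 cells/well. Compounds pin-transferred, cells incubated at 37 °C for at least 48 hr. Growth read as ATP-dependent luminescence (CellTiter-Glo, 30 min at RT).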
DRD3 agonist: activates the human D3 dopamine receptor; P35462; D3R DiscoveRx beta-arrestin cells, luminescence, 90 min; max activation, %; hit rate 0.58% among 410,000; AID 652048; in the data active = max activation above about 30%
Target sequence (P35462 whole entry, looked up): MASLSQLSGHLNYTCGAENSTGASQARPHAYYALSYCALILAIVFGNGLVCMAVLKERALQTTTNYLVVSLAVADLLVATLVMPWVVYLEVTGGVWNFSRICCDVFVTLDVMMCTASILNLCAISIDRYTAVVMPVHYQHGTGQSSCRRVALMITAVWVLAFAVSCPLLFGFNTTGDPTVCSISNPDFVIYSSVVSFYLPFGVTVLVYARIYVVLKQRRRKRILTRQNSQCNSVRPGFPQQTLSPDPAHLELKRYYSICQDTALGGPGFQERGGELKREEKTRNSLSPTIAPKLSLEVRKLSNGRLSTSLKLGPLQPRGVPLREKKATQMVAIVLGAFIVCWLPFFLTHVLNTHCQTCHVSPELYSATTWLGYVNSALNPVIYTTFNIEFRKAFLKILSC
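Cells at 1500/well, incubated overnight, then treated with pinned compounds (dopamine as control) for 90 min at 37 degrees C. DiscoveRx reagent added for 30 - 60 minutes at room temperature; luminescence read.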
D3 antag: D3 dopamine receptor (human) antagonism. AID 652054. D3R cells, DiscoveRx beta-arrestin luminescence, antagonist mode; stronger effect = lower value. P35462. hit rate 2.5% among 360,000. max response, negative = inhibition, %; in the data active = max response below about -50%; inconclusive = no clear call, values can overlap the other calls
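Cells plated overnight at 1500 cells/well, then exposed to library compounds with dopamine controls for 90 minutes at 37 degrees C. DiscoveRx reagent added for 30–60 minutes at room temperature; luminescence read, quantitative HTS format.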
ClpP mod: qHTS Assay for Activators of ClpP. hit rate 1.9% among 340,000. ATP-dependent Clp protease proteolytic subunit (Bacillus subtilis (strain 168)), P80244. purified B. subtilis ClpP, FRET peptide cleavage, 20 min. Potency, µM (titrated, usually from 57.5 µM); active = well fitted falling curve with a large enough effect; inconclusive = small, poorly fitted or top-dose-only effect; inactive = no such curve, though single readings can be large or run the other way; also: the source files actives as falling curves though it sought activators and does not explain the sign; nearly all actives have a fitted effect of over 65% in size
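Purified B. subtilis ClpP, 10 microg/mL final in Tris/HCl pH8 with KCl, BSA, glycerol and Tween-20, cleaved an Abz/nitrotyrosine-quenched decapeptide. Fluorescence (ex 320, em 430) was read at 0 and 20 min at room temperature. Delta was normalized to 5.8 microM ADEP and DMSO/no-enzyme controls.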
DT40 TDP1 CPT: growth inhibition of DT40 Tdp1-/-;hTDP1 cells with camptothecin (screen for TDP1 inhibitors) | chicken DT40 Tdp1-/-;hTDP1 cells + 20 nM CPT, ATP luminescence, 48 h | Potency, µM (series often up to 46.2 µM), most hits filed as inhibitors | hit rate 12% among 420,000 | AID 686979; also: nearly all actives have a fitted effect of over 55% in size
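Cell growth measured by CellTiter-Glo luminescence after a minimum 48 h, 37 C compound exposure with 20 nM CPT in Tdp1-knockout DT40 cells stably expressing hTDP1, seeded 400/well; qHTS titration format.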
IL1B secr inh: blocks inflammasome-driven IL-1 beta release; THP-1 LPS/ATP IL-1B secretion, AlphaLISA, 16 h; stronger effect = lower value; activity change, % at 57.5 µM; hit rate 4.7% among 360,000; in the data active = activity change below about -50%; inconclusive = mostly about -30% to -49%
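Secreted IL-1B measured by AlphaLISA bead assay after 16 h compound exposure of THP-1 cells; compounds (final up to 57.5 uM) added 1 h before LPS (250 ng/mL) and ATP (1.25 mM) stimulation; lower signal means less secretion.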
Numbers stand for hits; i = inactive; ? = inconclusive; nt = not tested or not shown. Unless noted, calls follow the shape of the dose curve; as a rule, active = well fitted inhibition curve with a large enough effect; inconclusive = small, poorly fitted or top-dose-only effect; inactive = flat fitted curve, though single readings scatter.

SMILES	TDP1 cell noCPT	DRD3 agonist	D3 antag	ClpP mod	DT40 TDP1 CPT	IL1B secr inh
CC(C)CCNC(=O)c1cn(CC(C)C)c(=O)c2c1c1ccccc1n2C	?	i	i	?	i	i
CC(C)(C)OC(=O)NCCC(=O)N/N=C/c1ccc2nccnc2c1	i	i	i	nt	i	nt
CCOc1ccc(Oc2nc(NCC(C)C)nc(NC(C)(C)C)n2)nn1	?	i	nt	i	?	nt
CCc1nc2c(OCc3cc(Cl)cc(Cl)c3)cccn2c1N(C=O)Cc1ccc(OC)cc1	?	i	i	i	23µM	-79
Cc1cc(C)n(-c2ccc(C(=O)N3CCc4ccccc43)cc2)n1	16µM	i	i	i	?	?
CC1CC(C)CN(S(=O)(=O)c2ccc(C(=O)Nc3nnc(-c4cccs4)o3)cc2)C1 (configuration not stated)	5.01µM	i	i	i	6.31µM	i
Cc1ccc2c(CN3CCOCC3)cc(=O)oc2c1C	i	i	i	i	i	i
COc1ccc(N/C(=N\c2nc(C)cc(C)n2)NC(=O)C(C)C)cc1OC	?	i	-65	i	i	i
Cc1ncsc1C(=O)N1N=C2/C(=C/c3ccc(N4CCOCC4)cc3)CCCC2C1c1ccc(N2CCOCC2)cc1 (configuration not stated)	?	i	i	i	?	i
COc1cc([N+](=O)[O-])cc(/C=C2/SC(=S)N(Cc3ccccc3)C2=O)c1O	7.3µM	i	i	i	16µM	i
COc1ccc(Cn2nnnc2CN(Cc2cc3cc(C)ccc3[nH]c2=O)C2CCCC2)cc1	11µM	i	i	i	12µM	-61
CC(=O)Nc1cccc(NC(=O)CSc2nc(C3CC3)nc3ccccc23)c1	7.3µM	i	i	nt	4.1µM	-79
CCN(CC)S(=O)(=O)c1ccc(N2CCOCC2)c(NC(=O)c2cccc3c(=O)c(C)c(-c4ccccc4)oc23)c1	9.2µM	i	i	i	5.8µM	i
CSCCC(=O)N1CC[C@@H](N2CCN(c3ccccc3F)CC2)[C@H](O)C1	i	i	i	i	i	i
CN(C)c1ccc(/C=N/N(CCC(=O)NC(C)(C)C)C2=NS(=O)(=O)c3ccccc32)cc1	?	i	i	nt	i	i
Cc1ccc(CNCc2c(C(=O)O)n(Cc3ccc(C)cc3)c3cc(C)ccc23)cc1	?	i	nt	i	23.1µM	nt
NC(=O)CC(NC(=O)c1cccc(Br)c1)c1ccc(N2CCC(N3CCCCC3)CC2)c([N+](=O)[O-])c1 (configuration not stated)	i	i	i	i	i	i
CNC(=S)N(Cc1ccc2c(c1)OCO2)C1CC(=O)N(c2ccc(F)cc2)C1=O (configuration not stated)	20.6µM	i	i	i	?	i
COc1ccc(C(=O)c2ccc([N+](=O)[O-])cc2Cl)cc1	?	i	i	nt	i	i
O=C(Cc1cccs1)NCCS(=O)(=O)N1CCN(c2cccc(Cl)c2)CC1	?	i	i	i	i	i
COc1ccccc1NC(=O)CSc1oc(-c2ccccc2)nc1S(=O)(=O)c1ccc(C)cc1	21µM	i	nt	i	18µM	nt
Cc1ccc(CN2CCC(CNC(=O)C3CCCN(c4ncnc5c4nc4n5CCCCC4)C3)CC2)cc1 (configuration not stated)	?	i	i	i	?	-66
CCCOc1ccc(C2c3c(-c4ccccc4O)n[nH]c3C(=O)N2Cc2ccncc2)cc1OCC (configuration not stated)	i	i	nt	i	23µM	nt
CCn1ccc2cc(S(=O)(=O)N3CCCN(C(=O)NCC(=O)OC)CC3)ccc21	nt	i	nt	i	nt	nt
O=C(/C=C/c1cccs1)c1ccco1	?	i	i	nt	i	i
Fc1ccc(C2C3=C(Nc4ncnn42)c2ccccc2OC3c2ccncc2)cc1 (configuration not stated)	?	i	i	i	i	-55
CCN(Cc1ccccc1)C(=O)CN1C(=O)CSc2ccc(S(=O)(=O)N(CC)CC)cc21	?	i	nt	i	?	nt
COC(=O)C(C(=O)OC)C(C[N+](=O)[O-])c1ccc(OC)c(OC)c1 (configuration not stated)	?	i	i	i	i	i
O=C(CSc1nc2c([nH]c3ccccc32)c(=O)n1-c1ccc(F)cc1)NCc1ccc(F)cc1	15µM	i	nt	?	?	nt
